In the supplement of paper PMC11417369:
± gives the standard deviation of the averaged measurements. The full ranking holds about 25,000 sequences; the median of “ln(normalized median fluorescence intensity)” is about 7.9, and the highest 2% start at about 11. The sample holds the highest values, similar sequences and a random draw of the others, so the mix is not that of the screen.

These sequences were tested on PfAP2-I AP2 domain 3 (GST-tagged) (assay: gcPBM binding intensity (ln(normalized median fluorescence intensity)); higher = stronger DNA binding).
How it was run: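 An Agilent 4 × 180k array carrying primer-extended double-stranded 36-bp intergenic genomic probes and negative controls received GST-tagged P. falciparum DNA-binding domains expressed in E. coli, about 25 μg on average, for 1 h. The binding buffer contained 1× PBS, 1% milk, 0.2 mg/ml BSA, 0.5% salmon testes DNA and 0.03% Triton X-100. Binding intensity is the top Masliner-normalised natural-log median intensity across replicate spots of either probe orientation, read after Alexa488 anti-GST antibody staining and a 488 nm scan.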

| Sequence | gcPBM binding intensity (ln) |
| --- | --- |
| TATACGGACTCTAAGTGTACTTAAAATAATTCAAAC [XGTACX_site3606] | 7.75 ± 0.53 |
| TTTTTAACGTATAAGGTGCACTGTATATGGTACTCA | 11 ± 0.33 |
| AATATAAACACAAACACACACATATATATATATATA [CACACA_site4307] | 9.49 ± 0.45 |
| TGGGAAAAAATATATGCACACCCCCCAAAAAAAAAA [CACACA_site8696] | 11.5 ± 0.52 |
| TTGCCCCAGGAGTTCACACACATAATAGATTGTCAC [CACACA_site726] | 7.79 ± 0.61 |
| ATTTTTTTTTTTTTATGTACATATAGGTGCAAATCA [XGTACX_site6748] | 11.3 ± 1 |
| TTCATTCAAATTAACGTGCACATTATTAGTAAAAAC | 11.05 ± 0.035 |
| AAAGGGATGTTCATTCTTTTTTTTTTTTTTGTATAT [CACACA_negctrl_site511] | 7.16 ± 0.6 |
| AAAGAAATTATTTGTTGTACATATGTTATTTTTTTT [XGTACX_site7570] | 7.75 ± 0.25 |
| AATAAATAGATAAGCACACAAGCATATAGACATATA [CACACA_site222] | 7.72 ± 0.49 |
| CTATTATAATATTTTACACACCATGTAAAATATATA [CACACA_site3206] | 7.75 ± 0.39 |
| AAAAAAAAAAGACACACACACACATACACATACATA [CACACA_site7362] | 7.96 ± 0.29 |
| AGTAATAGTTTGTGCACACTCAAGTATATCATATAT [CACACA_site4034] | 10.9 ± 0.24 |
| ACGTGTATTTATTTAGTGCACTTTATATTTTTTCTT [GTGCAC_site9426] | 11.5 ± 0.28 |
| GTATATATTAAAAAAAAAAAAAAAAAATTAAAATTA [CACACA_negctrl_site572] | 7.14 ± 0.33 |
| GGTTATATATTTTTTGCACACCAAAAAAGAGAATAT [CACACA_site2731] | 9.56 ± 0.14 |
| AAAAATAGAATAAATACACACCCGTGTAACGGATTT [CACACA_site3372] | 7.29 ± 0.93 |
| ACAATGTCATTTGCTAGTACGCATATTGGTTGTAAA [XGTACX_site8924] | 7.76 ± 0.24 |
| ATATGTGTGTGTATTTGTACCCAATTTTTATATATA [XGTACX_site4948] | 8.29 ± 0.43 |
| ACGTACTGCCCTAAAGTGCATATATAATATAAACGA [GTGCAC_site9911] | 10.1 ± 0.34 |
| TATCTTTTTACAATAGTGCATATGTTATCATTAATA [GTGCAC_site9489] | 9.54 ± 0.18 |
| ATTTATATATATATAGGTACACATATTTATATATAA [XGTACX_site8487] | 7.58 ± 0.41 |
| TATATATATTAGTGTGCACACTTTTTATTTTTATCC [CACACA_site8506] | 9.33 ± 0.4 |

| Sequence | gcPBM binding intensity (ln) |
| --- | --- |
| CAAAAGGATATGCACACACACACACGGATATTTATA [CACACA_site7099] | 8.985 ± 0.064 |
| CTTAAATTAATTTGGGTGCATATATTTGTACACATT [GTGCAC_site9948] | 10.8 ± 0.53 |
| ATATGTATTTATATATGTTTGATTTTTTTTTTTTTT [TGCATGCA_negctrl_site506] | 7.71 ± 0.26 |
| TAACTTAATATTAATGCACACAATTTATATATATAT [CACACA_site3903] | 11.3 ± 0.38 |
| AAAAAATATACATATACACACATATGTATATATAAT [CACACA_site8676] | 7.57 ± 0.31 |
| ATATATGTACAAATTGTGCGCAATAATTTTGTCTTT | 9.06 ± 0.33 |
| TACTTCATATAATTAGCACACAATAATTTCTCATTT [CACACA_site2872] | 8.31 ± 0.45 |
| TAATATATTATAAACACATGCACATTAATAATAACT [TGCATGCA_site708] | 8.08 ± 0.58 |
| AAACAAAAAAGTAAGAAAAGGGATGATTGGATCCAA [CACACA_negctrl_site1230] | 7.35 ± 0.78 |
| ATAATTATTCTTATGGTGCACTGAATATACATGTTG [GTGCAC_site9760] | 11.1 ± 0.47 |
| TTTTTTTTTTTTGAAACATGCATTGTTTTATTCTTA [TGCATGCA_site15] | 7.99 ± 0.85 |
| TTATATAAAGAATGTACACACAGAAATGCACAGACA [CACACA_site5288] | 9.43 ± 0.29 |
| AAAATAAAATAAAAGTGTACGTTTTAAGAACATTGA [XGTACX_site2382] | 7.76 ± 0.48 |
| ACATTTACAAGGAAAGTGCATATAAGAAAAATAAAA [GTGCAC_site9587] | 10.2 ± 0.11 |
| ATATATATATTTATAGTGCATTTATATTAAAATATC [GTGCAC_site9818] | 10.54 ± 0.021 |
| GCTCATATGACAACAACACACAAAAAAATAAAATGA [CACACA_site714] | 7.8 ± 0.69 |
| AAAACAAACAAAAAAAAAAAAAAAAATATCAATCTA [TGCATGCA_negctrl_site203] | 7.01 ± 0.52 |
| ATTGTATTAAAATGCACACATATCAAGAGGAATTTT [CACACA_site283] | 9.095 ± 0.064 |
| TATAAGAATGACAAGTGTACATATCAAATATATTAG [XGTACX_site7113] | 7.77 ± 0.38 |
| TCTATTAATTAATATACACACATTATATATATATAT [CACACA_site8815] | 9.375 ± 0.049 |
| CCATAACTCATATGCACACATAAATATTACATATAT [CACACA_site3821] | 8.87 ± 0.13 |
| TATATAAATTTAATAACACACATATAAAAATGAATT [CACACA_site2366] | 7.61 ± 0.55 |
